Laboratory results from the supplement of paper PMC10121225.

Test system: hN + hpA co-culture (H1 iNGN2 human neurons + human primary astrocytes)
Assay: presynaptic density (SYNAPSIN1 puncta per MAP2 neurite area), Z-score vs DMSO controls; higher = more presynaptic puncta (synapse-promoting)
Conditions: 3 µM; 72 h
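Note: immunostained co-cultures imaged by high-content microscopy, Z-score per plate against mean and SD of 0.1% DMSO wells, compounds added on differentiation day 18, analysed day 21.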

Row | Structure (SMILES) | presynaptic density (Z-score)
1 | Nc1cccc2c1CN(C1CCC(=O)NC1=O)C2=O (centres undefined) [Lenalidomide] | 1.39
2 | CC(C)OC(=O)C1=CN(C(=O)c2ccc(F)c(F)c2)CC(C)(C)c2c1[nH]c1ccccc21 | -0.269
3 | COc1cc2c(cc1Cc1cccc(Cl)c1F)c(=O)c(C(=O)O)cn2[C@H](CO)C(C)C [Elvitegravir (GS-9137] | 0.597
4 | COc1cc(OC)c(/C=C/S(=O)(=O)Cc2ccc(OC)c(NCC(=O)O)c2)c(OC)c1 | -3.31
